Source: PubChem BioAssay
CBX7 inh = blocks human CBX7 binding to H3K27me3 peptide; normalised signal (fraction of DMSO) (test concentration not listed); O95931; AlphaScreen His6-CBX7 / biotin-H3K27me3 peptide binding; stronger effect = lower value; hit rate 1.1% among 66,000; in the data active means normalised signal below about 0.5
Target sequence (O95931 whole entry, looked up): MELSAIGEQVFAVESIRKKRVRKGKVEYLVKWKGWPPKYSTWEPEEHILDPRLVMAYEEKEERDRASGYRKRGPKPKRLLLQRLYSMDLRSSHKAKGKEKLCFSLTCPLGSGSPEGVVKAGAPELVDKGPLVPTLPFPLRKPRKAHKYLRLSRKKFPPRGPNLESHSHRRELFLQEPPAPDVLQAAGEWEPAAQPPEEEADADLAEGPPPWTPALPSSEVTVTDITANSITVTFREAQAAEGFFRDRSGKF
Numbers without * were called inactive; ! = not confirmed by another sample. Shown is part of a subset that was picked to be rich in hits.

SMILES | CBX7 inh
Cn1cnc2cc(NCc3ccccc3Cl)ccc21 | 0.919
O=C(NCc1ccc2c(c1)OCO2)C1CCCN(S(=O)(=O)c2ccc(Br)s2)C1 (stereo not given) | 1.04
COc1ccccc1OCCCCCCc1c(C)n[nH]c1C | 0.498*
CC1CCCCN1S(=O)(=O)c1ccc(C(=O)Nc2nnc(C3CC3)o2)cc1 (stereo not given) | 0.000883*
CCOc1ccc(-n2c(Cc3cc(=O)[nH]c(=O)[nH]3)nnc2SCC(=O)N2CCCCCC2)cc1 | 0.863
CCOC(=O)c1cccc(NC(=O)CCNS(=O)(=O)c2ccc3c(c2)CCN3C(C)=O)c1 | 0.989
CC(C)n1cnc2cc(NCc3ccncc3)ccc21 | 0.932
COc1ccccc1CNC(=O)c1nn(-c2ccccc2OC)c(=O)c2ccccc12 | 0.941
Cc1ccc2nc(SCc3ccccc3Cl)[nH]c2c1 | 1.03
CCN(CC)S(=O)(=O)c1ccc(C(=O)Nc2nc3ccc4nc(C)sc4c3s2)cc1 | 0.933
COc1ccc(-c2nc3cnccn3c2NC2CCCCC2)cc1 | 1.32
COc1ccc(OC)c(NC(=O)c2c(NCc3cccs3)sc3c2CCC3)c1 | 0.951
COc1ccc(C(=O)NCCc2c(C)[nH]c3ccc(OCc4ccccc4)cc23)cc1OC | 0.521
Cc1ccc(NC(=O)Nc2ccccc2Cl)nc1 | 0.954
CCCN(CCC)S(=O)(=O)c1ccc(C(=O)Nc2nnc(C3CC3)o2)cc1 | 0.528
COc1ccccc1C(=O)N1CCN(c2ccc3nncn3n2)CC1 | 0.996
O=C(c1ccccc1)c1ccc(-c2[nH]c(-c3cccc(Cl)c3)nc2-c2ccccc2)cc1 | 0.901
CCOC(=O)c1c(CN2CCN(c3ccccc3)CC2)n(C)c2ccc(OC)c(S(=O)(=O)c3ccccc3)c12 | 0.774
Cc1ccc(C)c(-c2csc(Nc3ccc4c(c3)OCO4)n2)c1 | 0.348*
Cc1cc(Br)ccc1OCc1nc(-c2ccccc2)no1 | 1.44
Oc1ccc(-c2nc(-c3ccccc3)c(-c3ccc(Oc4ccccc4)cc3)[nH]2)cc1O | 0.446*
COC(=O)c1c[nH]n2c(NC3CCCCC3)c(-c3cccc(OC)c3)nc12 | 0.554
COc1cc2c(cc1OC)C(c1ccccc1OCc1ccccc1)CC(=O)N2 (stereo not given) | 0.945
CC1CCN(S(=O)(=O)c2ccc(C(=O)Nc3nnc(C4CC4)o3)cc2)CC1 | 0.74
CCOC(=O)c1cnc2ccc(OCC)cc2c1N1CCN(c2ccccc2)CC1 | 0.736
SMILES | CBX7 inh
Cc1ccc(Nc2c(-c3ccccc3)nc3cc(C)ccn23)cc1 | 1.2
COc1ccc(CCNC(=O)CCC(=O)Nc2ccc3nc(N4CCCCC4)cc(C)c3c2)cc1OC | 0.998
Cc1ccc(NC(=O)CN(C)S(=O)(=O)c2cnc[nH]2)c(Cl)c1 | 1.1
c1ccc(Nc2c(-c3ccccn3)nc3ccccn23)cc1 | 0.239*
C=CCN(CC=C)S(=O)(=O)c1ccc(C(=O)Nc2nnc(C3CC3)o2)cc1 | 0.00398*
COc1ccc(-c2nnc(NC(=O)c3ccc(S(=O)(=O)N4CCOCC4)cc3)o2)cc1 | 0.516
COc1cccc(-c2nn(C)c3sc(C(=O)NC4CCCCC4)cc23)c1 | 0.904
Cc1ccc(CSc2oc(-c3cccs3)nc2S(=O)(=O)c2ccc(F)cc2)cc1 | 0.915
Cc1nnc(NC(=O)c2ccc(S(=O)(=O)N3CCC(C)CC3)cc2)o1 | 0.0279*
Cc1nc2c(C(=O)NC3CCC(C)CC3)c[nH]n2c(=O)c1Cc1ccccc1F (stereo not given) | 1.08
O=c1c2ccccc2nc(-c2ccccc2Cl)n1Cc1c(F)cccc1F | 1.05
CCCCCC(=O)Nc1ncc2c(n1)CC(c1ccc(C)cc1)CC2=O (stereo not given) | 0.97
Cc1cccc2nc(-c3ccccn3)c(Nc3ccc4c(c3)OCCO4)n12 | 0*
Cc1ccc(OCC(=O)Nc2cc(-c3nc4ncccc4o3)ccc2Cl)cc1C | 1.15
O=C(CC(C(=O)N1CCc2ccccc21)n1ccnc1)NCCN1CCCCCC1 (stereo not given) | 0.336*
COc1ccc(-c2nc(SCC(=O)NC3CCCC3)c(-c3ccc(C)cc3)[nH]2)cc1OC | 0.988
CC1CCN(Cc2cc(Cl)c3cccnc3c2O)CC1 | 0*
CCCCN1CCCc2cc(CN(CCCN3CCOCC3)C(=O)Nc3ccccc3)ccc21 | 0.528
CCCCN1CCCc2cc(CN(CCCN3CCOCC3)C(=O)Nc3ccc(CC)cc3)ccc21 | 0.233*
CC1CCN(S(=O)(=O)c2ccc(C(=O)Nc3nnc(-c4cccs4)o3)cc2)CC1 | 0.85
Cc1[nH]c2ccc(-c3nnc(SCCO)n3-c3ccc(Br)cc3)cc2c1C | 0.455*
Cc1ccc(NC(=O)c2c(C)nc(Nc3nc4ccccc4o3)nc2C)cc1 | 1.09
O=C(CN1C(=O)COc2ccc(S(=O)(=O)N3CCCCCC3)cc21)N1CCc2ccccc2C1 | 0.974
N#CCCN(CCC#N)S(=O)(=O)c1ccc(C(=O)Nc2nnc(C3CC3)o2)cc1 | 0.00211*
Oc1cccc(-c2nc(-c3ccccc3)c(-c3ccc(F)cc3)[nH]2)c1 | 0.348*
SMILES | CBX7 inh
O=C(Nc1ccc(-c2csc(Nc3cccc(O)c3)n2)cc1)c1ccccc1 | 0.643
CCC(=O)N1CCc2cc(S(=O)(=O)NCCC(=O)Nc3ccc(OC(F)(F)F)cc3)ccc21 | 0.986
Cc1cccc2nc(-c3ccc(Cl)cc3)c(Nc3ccc4c(c3)OCO4)n12 | 0.677
CCc1noc(C)c1C(=O)Nc1nc(-c2cccc(Cl)c2)c(C)s1 | 0.93
CCN1CCN(c2oc(COc3ccc(Cl)cc3)nc2C#N)CC1 | 0.718
CCN1CCN(c2oc(-c3ccccc3)nc2C#N)CC1 | 0.972
O=C(Nc1nnc(-c2ccc(Cl)cc2Cl)s1)c1ccc(S(=O)(=O)N2CCCC2)cc1 | 1.05
Cc1ccccc1OCC(=O)NCCc1nc2ccccc2[nH]1 | 1.02
Cc1cc(C)c(C(=O)c2ccc(-c3nnc(-c4ccccc4)o3)cc2)c(C)c1 | 0.809
CC(C)NC(=O)CCN1C(=O)COc2ccccc21 | 1.03
COc1cc(Nc2nc(-c3ccc(Cl)cc3)cs2)c(OC)cc1Cl | 1.03
COCCNC(=O)C1CCCN(c2nnc(-n3cccc3)s2)C1 (stereo not given) | 1.11
O=C(CCCN1C(=O)CSc2ncccc21)NCc1ccccc1 | 1.03
Cc1nc(Nc2cccc(C(F)(F)F)c2)c2c(C)c(C)sc2n1 | 0.453*
CCCCN(C)CCCNC(=O)c1cc(Nc2ccc(OC)c(OC)c2)nc2ccccc12 | 0.741
Cc1ccc(S(=O)(=O)Nc2ccc3c(c2)ncn3C(C)(C)C)cc1 | 0.889
COC(=O)CN(c1ccc(C(C)C)cc1)S(=O)(=O)c1ccc2c(c1)n(C)c(=O)c(=O)n2C | 1.05
O=C(NC1CCCCCC1)c1ccccc1-c1nc2ccccc2[nH]1 | 1.11
CC1CCN(Cc2nc(-c3ccccc3)no2)CC1 | 0.91
COCc1nnc(NC(=O)c2ccc(S(=O)(=O)N(CCC#N)CCC#N)cc2)o1 | 0.0627*
Cc1oc(-c2cccc(Cl)c2)nc1CN1CCCC(C(=O)NC(C)CCc2ccccc2)C1 (stereo not given) | 1.02
COC(=O)c1ccc(C2C(Oc3ccc(OC)cc3)C(=O)N2Cc2ccc(F)cc2)cc1 (stereo not given) | 0.927
Oc1cccc(-c2nc(-c3ccccc3)c(-c3ccccc3)[nH]2)c1 | 0.341*
CCOC(=O)c1cnc2c(OC)cccc2c1N1CCN(c2ccccc2F)CC1 | 0.425*
O=S(=O)(c1ccc(-c2csc(Nc3ccc4c(c3)OCO4)n2)cc1)N1CCCCC1 | 0.839
Cc1nc2ccccn2c1-c1csc(Nc2ccc(N(C)C)cc2)n1 | 0.466*
COc1cc(OC)cc(-c2nnc(NC(=O)c3ccc(S(=O)(=O)N4CCC(C)CC4)cc3)o2)c1 | 0.981
Cc1ccc2[nH]c3c(c2c1)CCCC3NCCCO (stereo not given) | 1.01
